PubChem BioAssay (NCATS)
Records with an inconclusive call do not appear. Active and inactive are the calls of the source. Unless noted, calls come from the whole dose curve; as a rule, active = well fitted curve in the direction sought with a large enough effect; inconclusive = small, poorly fitted or top-dose-only effect, or another doubt; inactive = no such curve, though single readings can be large; an effect the other way counts as inactive or inconclusive.

How the values were obtained:
[1] = target: Lysosomal acid glucosylceramidase (Homo sapiens) (UniProt P04062); assay: Glucocerebrosidase-p2 (AID 348; in the data active = potency below about 10 µM; note: potency is the fitted concentration of half-maximal effect); settings: purified GBA, blue fluorogenic substrate, 40 min
Sequence of Lysosomal acid glucosylceramidase (Homo sapiens) (P04062 whole entry, looked up): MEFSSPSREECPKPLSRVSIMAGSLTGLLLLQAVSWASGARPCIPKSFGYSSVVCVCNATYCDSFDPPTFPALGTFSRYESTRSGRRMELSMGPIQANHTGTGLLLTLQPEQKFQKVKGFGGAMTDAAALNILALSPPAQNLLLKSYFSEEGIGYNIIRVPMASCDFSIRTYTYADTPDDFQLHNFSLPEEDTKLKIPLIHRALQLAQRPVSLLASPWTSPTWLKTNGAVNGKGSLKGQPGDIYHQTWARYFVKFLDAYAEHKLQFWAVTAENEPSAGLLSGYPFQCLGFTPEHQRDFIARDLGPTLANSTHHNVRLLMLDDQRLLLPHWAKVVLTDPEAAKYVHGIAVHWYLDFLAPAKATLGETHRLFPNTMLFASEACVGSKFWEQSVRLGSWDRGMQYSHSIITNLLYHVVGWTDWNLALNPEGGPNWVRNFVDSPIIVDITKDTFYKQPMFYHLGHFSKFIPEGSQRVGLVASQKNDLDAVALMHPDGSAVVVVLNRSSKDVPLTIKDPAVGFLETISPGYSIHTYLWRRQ
Outline: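 Normal human glucocerebrosidase (0.2 nM) with blue fluorogenic substrate (80 uM final) in citrate/phosphate pH 5.9 with 10mM sodium taurocholate, 0.01% tween-20; 40 min RT, NaOH/glycine stop; fluorescence Ex 365/Em 440; AC50 from a titration from 0.6 nM upwards.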

[2] = AP1 Signaling Pathway (AID 357; active = well fitted curve in either direction with a large enough effect, not every such curve was filed as active; note: % is set by controls: 0 for no effect and ±100 for the full control effect); settings: ME-180 AP-1-bla reporter, EGF-induced, beta-lactamase ratio, 5 h; at 7.69 µM (top of the series) unless noted
Outline: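 AP-1-bla ME-180 cells with beta-lactamase reporter under AP-1 response element, stimulated with EC50 EGF; compounds titrated, 5 hours at 37 degrees Celsius. CCF4 read at 460/530 nm ratio; positive and negative modulators judged by AC50.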

[3] = NFAT Signaling Pathway (AID 444; active = well fitted curve in either direction with a large enough effect, not every such curve was filed as active;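 note: carbachol stimulus at about its EC50 of 1 µM final; % is set by controls: 0 for no effect and ±100 for the full control effect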); settings: Jurkat NFAT-bla M1, carbachol, beta-lactamase ratio, 5 h; at 7.69 µM (top of the series) unless noted
Outline: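 Jurkat cells carrying an NFAT-driven β-lactamase reporter and co-transfected muscarinic M1 receptor were treated with compound plus carbachol (1 uM final, an EC50 level) for 5 h at 37 °C. CCF4 loading followed for 1 h at RT; 460/530 nm ratio gave %activity.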

[4] = target: Glucocorticoid receptor (Homo sapiens) (UniProt P04150); assay: GR-GFP Redistribution (AID 450;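 active = compounds whose dose series gives a full or clear partial fitted curve of increased nuclear translocation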; note: potency is the fitted concentration of half-maximal effect); settings: U2OS GR-GFP nuclear translocation, laser cytometry, 2 h
Sequence of Glucocorticoid receptor (Homo sapiens) (P04150 whole entry, looked up, the tested form may be a part): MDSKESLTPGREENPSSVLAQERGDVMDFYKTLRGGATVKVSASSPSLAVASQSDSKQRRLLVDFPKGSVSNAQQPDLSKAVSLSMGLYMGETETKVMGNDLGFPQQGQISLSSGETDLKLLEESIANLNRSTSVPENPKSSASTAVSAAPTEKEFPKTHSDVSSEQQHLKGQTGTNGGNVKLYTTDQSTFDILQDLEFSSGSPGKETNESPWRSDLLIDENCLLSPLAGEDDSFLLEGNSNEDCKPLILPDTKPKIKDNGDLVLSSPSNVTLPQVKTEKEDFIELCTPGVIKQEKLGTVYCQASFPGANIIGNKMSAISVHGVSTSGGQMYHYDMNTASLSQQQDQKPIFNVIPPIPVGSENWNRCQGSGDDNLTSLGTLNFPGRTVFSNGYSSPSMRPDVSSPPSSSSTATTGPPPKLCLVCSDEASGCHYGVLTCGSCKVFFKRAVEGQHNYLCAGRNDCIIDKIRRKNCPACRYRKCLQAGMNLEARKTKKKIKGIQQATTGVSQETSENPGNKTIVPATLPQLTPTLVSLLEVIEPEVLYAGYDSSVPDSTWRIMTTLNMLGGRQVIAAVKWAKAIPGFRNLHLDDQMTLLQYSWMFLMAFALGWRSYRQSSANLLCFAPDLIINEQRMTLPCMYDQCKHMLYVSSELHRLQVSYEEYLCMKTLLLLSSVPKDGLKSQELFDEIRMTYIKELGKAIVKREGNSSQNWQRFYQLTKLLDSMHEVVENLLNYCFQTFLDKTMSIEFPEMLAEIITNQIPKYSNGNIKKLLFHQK

[5] = target: Glucocorticoid receptor (Homo sapiens) (UniProt P04150); assay: GR-EFC Redistribution (AID 451; calls by dose curve; note: potency is the fitted concentration of half-maximal effect); settings: CHO-K1 GR-EFC translocation, beta-gal luminescence, 2 h
Outline: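 CHO-K1 cells stably expressing nuclear-localized β-gal enzyme acceptor and GR fused C-terminally to the enzyme donor fragment; ligand-driven nuclear translocation restores β-gal by complementation. Compounds titrated up to 46 uM final, 2 h at 37 °C; luminescence read.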

[6] = target: Mitogen-activated protein kinase 10 (Mus musculus) (UniProt Q61831); assay: JNK3 AlphaScreen Assay (AID 530; active = well fitted curve in either direction with a large enough effect, not every such curve was filed as active;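 note: kinase came from lysate of stimulated human HepG2 cells; signal reports phosphorylation of biotinylated GST-cJun 1-79 at Ser73 with 10 µM ATP; % is set by controls: 0 for no effect and ±100 for the full control effect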)
Outline: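 Biotinylated GST-cJun(1-79) served as substrate for JNK3 in HepG2 lysates stimulated with IL-1beta and TNF-alpha. ATP was 10 uM final, pH 7.6. Ser73 phosphorylation was quantified by AlphaScreen (680 nm excitation).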

[7] = target: 3',5'-cyclic-AMP phosphodiesterase 4B (Homo sapiens) (UniProt Q07343); assay: qHTS Assay for Inhibitors of PDE-IV (AID 607; active = well fitted activation curve with a large enough effect in the main read-out, with a control signal flat, not every such curve was filed as active; note: % of control where 0% means no effect)
Sequence of 3',5'-cyclic-AMP phosphodiesterase 4B (Homo sapiens) (Q07343 whole entry, looked up): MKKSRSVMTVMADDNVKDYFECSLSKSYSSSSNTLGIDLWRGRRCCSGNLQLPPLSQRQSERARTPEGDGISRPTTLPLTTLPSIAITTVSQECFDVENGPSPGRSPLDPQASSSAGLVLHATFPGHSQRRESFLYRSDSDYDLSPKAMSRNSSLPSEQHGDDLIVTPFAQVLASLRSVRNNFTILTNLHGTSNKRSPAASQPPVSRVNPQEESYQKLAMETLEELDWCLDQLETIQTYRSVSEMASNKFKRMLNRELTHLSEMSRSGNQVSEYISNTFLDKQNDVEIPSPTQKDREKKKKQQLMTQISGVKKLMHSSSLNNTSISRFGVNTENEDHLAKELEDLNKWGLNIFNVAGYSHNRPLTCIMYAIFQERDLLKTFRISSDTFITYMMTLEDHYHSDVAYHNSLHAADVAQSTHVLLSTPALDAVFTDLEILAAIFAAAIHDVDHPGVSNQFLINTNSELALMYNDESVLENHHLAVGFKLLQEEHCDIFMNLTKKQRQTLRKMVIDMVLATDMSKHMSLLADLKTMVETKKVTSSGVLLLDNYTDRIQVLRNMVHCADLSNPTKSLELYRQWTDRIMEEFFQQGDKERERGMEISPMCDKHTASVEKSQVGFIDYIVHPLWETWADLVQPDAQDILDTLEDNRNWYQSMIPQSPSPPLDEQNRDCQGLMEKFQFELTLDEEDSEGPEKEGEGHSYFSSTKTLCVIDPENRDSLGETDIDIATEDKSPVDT
Outline: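 HEK293 ACTOne cells with CNG channel (1000/well), endogenous PDE4; membrane potential dye, compounds up to 22.9 uM final. Fluorescence Ex 535/Em 590; RO 20-1724 (100 uM final) as reference.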

[8] = qHTS Assay for Lipid Storage Modulators (AID 1519; calls by dose curve); settings: Drosophila S3 cells, BODIPY lipid droplet/cell ratio, laser cytometry, cells loaded with oleic acid; for activity change, negative = inhibition: at 57.5 µM (top of the series)
Outline: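 Cells seeded at 5,000 per well were treated with compounds over a concentration series and loaded with oleic acid (400 uM, as added). Lipid droplet fluorescence (488 nm excitation, 500-530 nm channel) was read by laser-scanning cytometry and normalized to 20 uM Triacsin C.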

[9] = target: Dual specificity protein kinase CLK4 (Homo sapiens) (UniProt Q9HAZ1); assay: qHTS Assay for Inhibitors of CDC-like Kinase 4 (Kinase-Glo Assay) (AID 1770); note: % is set by controls: 0 for no effect and ±100 for the full control effect; nearly all actives have a fitted effect of over 65% in size
Sequence of Dual specificity protein kinase CLK4 (Homo sapiens) (Q9HAZ1 whole entry, looked up): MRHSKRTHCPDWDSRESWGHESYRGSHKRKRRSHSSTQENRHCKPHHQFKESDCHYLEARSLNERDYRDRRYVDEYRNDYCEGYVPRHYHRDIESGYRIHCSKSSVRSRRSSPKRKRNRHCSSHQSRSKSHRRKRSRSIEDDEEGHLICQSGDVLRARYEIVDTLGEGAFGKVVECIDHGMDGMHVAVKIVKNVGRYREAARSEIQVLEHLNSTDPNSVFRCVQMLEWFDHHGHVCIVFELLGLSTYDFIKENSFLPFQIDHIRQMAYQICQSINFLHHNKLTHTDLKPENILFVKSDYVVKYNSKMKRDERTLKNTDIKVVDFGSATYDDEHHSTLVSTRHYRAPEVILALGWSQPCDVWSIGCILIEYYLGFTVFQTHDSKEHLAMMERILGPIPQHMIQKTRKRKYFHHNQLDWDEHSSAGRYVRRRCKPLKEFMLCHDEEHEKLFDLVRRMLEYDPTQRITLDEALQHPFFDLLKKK
Outline: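 Recombinant human Clk4 (25 nM) phosphorylated RS repeat peptide (100 uM) with 1 uM ATP in Tris pH 7.5/MgCl2/EGTA/DTT/Triton buffer for 4.5 h at room temperature. Residual ATP was quantified by Kinase-Glo luciferase luminescence.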

[10] = target: Dual specificity protein kinase CLK4 (Homo sapiens) (UniProt Q9HAZ1); assay: qHTS Assay for Inhibitors of CDC-like Kinase 4 (ADP-FP Assay) (AID 1795); note: % is set by controls: 0 for no effect and ±100 for the full control effect; nearly all actives have a fitted effect of over 60% in size
Outline: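 Recombinant human Clk4 (6.25 nM) phosphorylated RS repeat peptide (100 uM) with 1 uM ATP in Tris pH 7.5/MgCl2/EGTA/DTT/Triton buffer for one hour. ADP was quantified by Transcreener competitive fluorescence polarization against an ADP calibration curve.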

[11] = target: Ubiquitin carboxyl-terminal hydrolase 1 (Homo sapiens) (UniProt O94782); assay: Inhibitors of USP1/UAF1: Pilot qHTS (AID 504865);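 note: rhodamine fluorescence freed from ubiquitin-rhodamine substrate followed over time; top concentration of the series differs between compounds; % is set by controls: 0 for no effect and ±100 for the full control effect; nearly all actives have a fitted effect of over 35% in size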
Sequence of Ubiquitin carboxyl-terminal hydrolase 1 (Homo sapiens) (O94782 whole entry, looked up): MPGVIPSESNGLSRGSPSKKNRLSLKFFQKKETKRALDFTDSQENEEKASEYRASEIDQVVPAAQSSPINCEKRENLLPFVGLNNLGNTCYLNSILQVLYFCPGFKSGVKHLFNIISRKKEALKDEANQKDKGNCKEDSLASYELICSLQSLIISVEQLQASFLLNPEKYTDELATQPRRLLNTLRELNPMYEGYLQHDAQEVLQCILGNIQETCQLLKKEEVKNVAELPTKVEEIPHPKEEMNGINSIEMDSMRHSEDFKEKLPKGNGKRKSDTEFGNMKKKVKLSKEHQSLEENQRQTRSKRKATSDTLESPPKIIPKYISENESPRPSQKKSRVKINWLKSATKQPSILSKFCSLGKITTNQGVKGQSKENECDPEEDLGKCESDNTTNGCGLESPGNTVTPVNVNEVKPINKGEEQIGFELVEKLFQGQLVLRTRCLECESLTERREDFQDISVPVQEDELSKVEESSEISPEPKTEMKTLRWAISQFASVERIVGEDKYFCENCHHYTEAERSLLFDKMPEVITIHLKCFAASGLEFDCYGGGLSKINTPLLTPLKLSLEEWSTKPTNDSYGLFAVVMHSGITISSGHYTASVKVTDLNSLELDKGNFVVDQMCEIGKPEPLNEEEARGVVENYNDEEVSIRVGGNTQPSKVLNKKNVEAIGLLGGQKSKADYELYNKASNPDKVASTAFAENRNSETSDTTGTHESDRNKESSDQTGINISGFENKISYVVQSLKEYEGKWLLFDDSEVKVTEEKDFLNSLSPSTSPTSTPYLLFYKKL
Outline: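 USP1/UAF1 complex (1nM) preincubated with compound 15 min at room temperature, then Ub-Rho substrate (150nM final) added. Fluorescence read kinetically at 480/540 nm, 6 reads every 60 seconds. Buffer: 50mM HEPES pH 7.8, 0.5mM EDTA, 0.1 mg/ml BSA, 1mM TCEP, 0.01% Tween-20.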

[12] = Primary qHTS for small molecule stabilizers of the endoplasmic reticulum resident proteome: Secreted ER Calcium Modulated Protein (SERCaMP) assay (AID 1508630); note: % is set by controls: 0 for no effect and ±100 for the full control effect
Outline: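 The SH-SY5Y reporter protocol was run at 3 concentrations up to 38.3 uM (primary) or 11 concentrations (follow-up): 16 h compound, 100 nM thapsigargin for 4 h, then extracellular luciferase luminescence.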

[13] = target: Cytochrome P450 1A2 (Homo sapiens) (UniProt P05177); assay: p450-cyp1a2 (AID 410; calls by dose curve; note: potency is the fitted concentration of half-maximal effect)
Sequence of Cytochrome P450 1A2 (Homo sapiens) (P05177 whole entry, looked up): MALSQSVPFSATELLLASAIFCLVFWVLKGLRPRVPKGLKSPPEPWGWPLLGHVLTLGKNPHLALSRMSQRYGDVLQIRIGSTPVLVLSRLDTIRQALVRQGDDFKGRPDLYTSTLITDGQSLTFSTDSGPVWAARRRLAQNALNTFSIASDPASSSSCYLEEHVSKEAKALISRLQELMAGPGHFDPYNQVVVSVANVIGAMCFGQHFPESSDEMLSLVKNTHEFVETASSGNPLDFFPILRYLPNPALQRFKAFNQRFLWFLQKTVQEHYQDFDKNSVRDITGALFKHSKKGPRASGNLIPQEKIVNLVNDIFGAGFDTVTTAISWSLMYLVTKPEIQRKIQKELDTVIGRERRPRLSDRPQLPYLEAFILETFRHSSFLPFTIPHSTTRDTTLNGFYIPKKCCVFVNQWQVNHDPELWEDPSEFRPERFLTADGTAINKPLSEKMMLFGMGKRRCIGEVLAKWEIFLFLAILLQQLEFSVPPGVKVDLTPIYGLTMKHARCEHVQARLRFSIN
Outline: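 Read-out is luminescence from luciferin produced by CYP1A2 demethylation of Luciferin-ME (100uM, at Km). Detection reagent stopped the 60 min NADPH-dependent reaction; signals were normalized to 57 uM furafylline.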

[14] = Stat Signaling Pathway (AID 446; active = well fitted curve in either direction with a large enough effect, not every such curve was filed as active); settings: ME-180 SIE beta-lactamase reporter, IL-6 stimulated, 5 h; at 7.69 µM (top of the series) unless noted
Outline: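 Normalization used AC90 stimulation (300 pM IL-6) and AC90 inhibition (125 nM pan-JAK inhibitor at 40 pM IL-6). The underlying signal is SIE-driven beta-lactamase in ME-180 cells after 5 h IL-6 exposure with compound.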

[15] = qHTS Assay for Identification of Small Molecule Agonists for Hypoxia Response Element Signaling Pathway (AID 914; active = well fitted activation curve with a large enough effect in the signal ratio, with a control signal flat, not every such curve was filed as active; the % refers to the signal ratio; note: % of control where 0% means no effect); settings: ME-180 (cervical carcinoma) HRE-bla reporter, beta-lactamase ratio, CoCl2, 17 h; activation: stronger effect = higher value
Outline: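 Compounds in a titration series were added to ME-180 reporter cells alongside an EC50 level of CoCl2. After 17 hours, beta-lactamase activity was read as the 460nm/530nm emission ratio of CCF4, giving AC50 values.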

[16] = target: Dual specificity protein kinase CLK4 (Homo sapiens) (UniProt Q9HAZ1); assay: qHTS Assay for Inhibitors of CDC-like Kinase 4 (ADP-Glo Assay) (AID 1771); note: nearly all actives have a fitted effect of over 70% in size; note: potency is the fitted concentration of half-maximal effect
Outline: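 In this ADP-Glo format, 1 uM ATP and 100 uM RS peptide served as substrates for 25 nM Clk4 in Mg2+/EGTA/DTT/Triton buffer; reactions ran 1 hr at room temperature before luminescent ADP quantification.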

[17] = target: Cytochrome P450 3A4 (Homo sapiens) (UniProt P08684); assay: qHTS Assay for Inhibitors and Substrates of Cytochrome P450 3A4 (AID 884); note: potency is the fitted concentration of half-maximal effect; nearly all actives have a fitted effect of over 50% in size
Sequence of Cytochrome P450 3A4 (Homo sapiens) (P08684 whole entry, looked up): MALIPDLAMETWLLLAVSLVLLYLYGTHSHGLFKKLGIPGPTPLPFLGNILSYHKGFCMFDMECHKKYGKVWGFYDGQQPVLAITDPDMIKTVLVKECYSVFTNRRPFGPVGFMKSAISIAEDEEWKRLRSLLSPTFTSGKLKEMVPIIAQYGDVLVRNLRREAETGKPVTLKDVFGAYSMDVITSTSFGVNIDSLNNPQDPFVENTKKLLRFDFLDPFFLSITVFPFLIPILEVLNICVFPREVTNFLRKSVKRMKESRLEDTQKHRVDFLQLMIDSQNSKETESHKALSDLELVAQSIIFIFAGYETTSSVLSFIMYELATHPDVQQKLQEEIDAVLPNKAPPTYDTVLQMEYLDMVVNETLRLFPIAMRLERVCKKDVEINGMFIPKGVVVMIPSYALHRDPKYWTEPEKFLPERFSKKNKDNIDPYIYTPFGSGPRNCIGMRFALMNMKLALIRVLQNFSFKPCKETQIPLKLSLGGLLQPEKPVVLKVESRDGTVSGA
Outline: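 Luminescent readout of luciferin produced by CYP3A4 (20 nM) dealkylation of Luciferin-PPXE, 25 uM (its KM). NADPH-driven reaction ran 60 min at RT after 10 min compound preincubation; data scaled to 57 uM ketoconazole as 100% inhibition.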

[18] = target: Cytochrome P450 3A4 (Homo sapiens) (UniProt P08684); assay: qHTS Assay for Activators of Cytochrome P450 3A4 (AID 885); note: nearly all actives have a fitted effect of over 65% in size
Outline: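 Human CYP3A4 dealkylates Luciferin-PPXE to luciferin, which luciferase detection converts to light. Substrate was at its KM (25uM), buffer 200mM KPO4, reaction 60 min at RT.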

[19] = measured here: cell count channel max response
[20] = measured here: lipid channel max response

Row | SMILES | Potency [1] | activity change, negative = inhibition [2] | activity change, negative = inhibition [3] | Potency [4] | Potency [5] | outcome [6] | Potency [7] | activity change, negative = inhibition [8] | max response [8, 19] [%] | max response [8, 20] [%] | Potency [9] | Potency [10] | Potency [11] | Potency [12] | Potency [13] | activity, negative = inhibition [14] | activation [15] | Potency [16] | Potency [17] | Potency [18]
1 | CN(C)Cc1ccccc1-c1nc(NC2CCNCC2)c2ccccc2n1 | > 11.4 µM (inactive) | 24.8% (inactive) | -15% (inactive) | > 46 µM (inactive) | > 46 µM (inactive) | inactive | inactive | 2.42% (inactive) | 8.01 | 7.24 | inactive | inactive | inactive | inactive | – | – | – | – | – | –
2 | CCNc1ncc2nc(C)c(=O)n(C)c2n1 | > 11.4 µM (inactive) | -6.84% (inactive) | 2.38% (inactive) | > 9.22 µM (inactive) | > 46 µM (inactive) | inactive | – | 2.6% (inactive) | 22.7 | 26.7 | – | inactive | inactive | inactive | 5.01 µM (active) | -8.23% (inactive) | – | – | – | –
3 | CN1CCN(c2ccnc(-c3ccoc3)n2)CC1 | – | 21.7% (inactive) | -15.5% (inactive) | – | > 46 µM (inactive) | inactive | inactive | 0.402% (inactive) | 20.2 | 20.2 | inactive | inactive | inactive | inactive | 12.6 µM (active) | 11.2% (inactive) | – | – | – | –
4 | CN(C)c1ncc2nc(-c3cn(C)c4ccccc34)c(=O)n(C[C@H]3CCCO3)c2n1 | > 11.4 µM (inactive) | -23.8% (inactive) | 3.82% (inactive) | > 9.22 µM (inactive) | > 46 µM (inactive) | inactive | – | 6.78% (inactive) | 5.1 | 8.36 | inactive | – | inactive | inactive | – | -10.1% (inactive) | – | – | – | –
5 | CCNc1ncc2nc(-c3cn(C)c4ccccc34)c(=O)n(-c3ccc(OC)cc3)c2n1 | > 11.4 µM (inactive) | -24.5% (inactive) | -8.46% (inactive) | > 9.22 µM (inactive) | > 46 µM (inactive) | inactive | – | 5.38% (inactive) | 20.6 | 23 | – | inactive | inactive | inactive | – | -5.46% (inactive) | -6.54% (inactive) | inactive | – | –
6 | Cc1noc(C)c1-c1cc(Nc2ccccc2)ncn1 | > 11.4 µM (inactive) | -11.6% (inactive) | -3.87% (inactive) | > 46 µM (inactive) | > 46 µM (inactive) | inactive | – | 4.92% (inactive) | 15.2 | 17.9 | – | inactive | inactive | inactive | 1.26 µM (active) | -5.08% (inactive) | – | – | – | –
7 | CS(=O)(=O)Nc1cccc(-c2cncnc2Nc2ccc(F)cc2)c1 | – | -19.4% (inactive) | – | > 46 µM (inactive) | > 46 µM (inactive) | inactive | inactive | 8.07% (inactive) | 21.9 | 26.3 | – | inactive | inactive | inactive | 5.01 µM (active) | 13.7% (inactive) | – | 31.6 µM (active) | 0.316 µM (active) | inactive
